Percent Effect data for five compounds are collected here from ChEMBL document CHEMBL3988442, “University of Dundee, Small-Polar-MMV Screening Library” (2021).

For some assays here: Measured potencies and affinities stand elsewhere.

Parameters in all cases: scale not given: direction of the effect not stated beside the values
In assay [1] the target is Protein translocase subunit SecA (Escherichia coli (strain K12)) (UniProt P10408). The experiment in a line: Assay to Identify E. coli SecA ATPase Inhibitors. The assay is classed as functional. To be noted: 30 µM.
For assay [2], the target named is T1, Ubiquitin-activating enzyme e1, putative (Leishmania donovani (strain BPK282A1)) (UniProt E9BSI1).
T1 sequence (whole entry): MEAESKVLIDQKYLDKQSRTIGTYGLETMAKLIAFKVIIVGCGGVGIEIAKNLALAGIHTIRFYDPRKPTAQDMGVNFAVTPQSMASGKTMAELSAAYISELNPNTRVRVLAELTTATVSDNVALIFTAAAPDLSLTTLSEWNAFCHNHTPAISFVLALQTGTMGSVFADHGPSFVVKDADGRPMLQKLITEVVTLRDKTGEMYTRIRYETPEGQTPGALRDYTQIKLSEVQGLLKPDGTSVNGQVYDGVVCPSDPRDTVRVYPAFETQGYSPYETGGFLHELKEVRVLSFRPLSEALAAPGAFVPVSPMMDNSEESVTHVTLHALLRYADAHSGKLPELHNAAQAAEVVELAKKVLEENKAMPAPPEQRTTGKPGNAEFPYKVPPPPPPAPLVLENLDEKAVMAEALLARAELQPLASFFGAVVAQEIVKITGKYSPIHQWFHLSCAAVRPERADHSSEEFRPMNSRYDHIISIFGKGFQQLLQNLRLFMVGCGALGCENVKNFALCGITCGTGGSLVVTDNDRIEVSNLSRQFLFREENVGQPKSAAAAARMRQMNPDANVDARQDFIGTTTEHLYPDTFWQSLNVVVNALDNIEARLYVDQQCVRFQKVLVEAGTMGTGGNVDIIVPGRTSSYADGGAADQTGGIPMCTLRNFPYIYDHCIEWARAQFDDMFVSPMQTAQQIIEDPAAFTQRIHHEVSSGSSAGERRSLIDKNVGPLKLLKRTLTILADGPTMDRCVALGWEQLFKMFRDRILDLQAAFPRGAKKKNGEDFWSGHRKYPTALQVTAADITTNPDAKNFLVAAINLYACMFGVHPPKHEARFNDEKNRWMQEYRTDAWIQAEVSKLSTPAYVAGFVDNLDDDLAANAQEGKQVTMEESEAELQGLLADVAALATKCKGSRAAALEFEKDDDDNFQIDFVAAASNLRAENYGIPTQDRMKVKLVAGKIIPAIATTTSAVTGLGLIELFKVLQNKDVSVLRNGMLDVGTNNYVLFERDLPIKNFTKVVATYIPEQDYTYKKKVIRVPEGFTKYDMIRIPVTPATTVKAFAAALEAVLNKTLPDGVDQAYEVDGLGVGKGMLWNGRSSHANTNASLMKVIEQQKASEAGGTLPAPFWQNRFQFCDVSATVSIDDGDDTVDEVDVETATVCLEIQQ
The experiment in a line: Leishmania donovani Ubiquitin Activating Enzyme (LdE1). It counts as functional. To be noted: 30 µM.

Assay [3] deals with T2, Aspartate--tRNA(Asp/Asn) ligase (Mycobacterium tuberculosis (strain ATCC 25618 / H37Rv)) (UniProt P9WFW3).
T2 sequence (whole entry): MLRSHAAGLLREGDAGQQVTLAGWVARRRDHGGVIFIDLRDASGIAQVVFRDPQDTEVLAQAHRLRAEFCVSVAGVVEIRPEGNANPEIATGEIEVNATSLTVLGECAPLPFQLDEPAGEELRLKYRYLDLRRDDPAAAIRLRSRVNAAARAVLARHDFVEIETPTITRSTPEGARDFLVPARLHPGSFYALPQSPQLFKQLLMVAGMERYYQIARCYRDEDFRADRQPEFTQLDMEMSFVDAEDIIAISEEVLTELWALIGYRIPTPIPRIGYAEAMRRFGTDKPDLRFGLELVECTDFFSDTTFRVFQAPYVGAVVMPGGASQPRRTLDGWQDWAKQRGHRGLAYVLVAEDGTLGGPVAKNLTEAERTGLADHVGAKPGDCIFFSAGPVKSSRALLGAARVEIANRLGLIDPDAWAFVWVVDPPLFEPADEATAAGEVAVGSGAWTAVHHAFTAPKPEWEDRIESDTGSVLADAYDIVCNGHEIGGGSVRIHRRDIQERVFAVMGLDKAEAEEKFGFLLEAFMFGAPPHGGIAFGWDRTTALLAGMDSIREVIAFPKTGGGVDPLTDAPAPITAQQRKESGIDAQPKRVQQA
The experiment in a line: Assay for Asp RNA synthetase-1 from Mycobacterium tuberculosis. It counts as functional. To be noted: 30 µM.

Assay [4] has as its target AMP-activated protein kinase, AMPK (Homo sapiens) (UniProt P54646+O43741+P54619+Q9UGJ0+Q9Y478+Q13131+Q9UGI9). The experiment in a line: AMP-dependent Kinase enzyme assay. An in vitro enzyme assay that detects ADP turnover that is directly proportional to AMPK activity. This uses naive AMPK that is activated during the assay with MK-8722. It counts as functional. To be noted: 30 µM.

For assay [5], the target named is Sialic acid-binding Ig-like lectin 9 (Homo sapiens) (UniProt Q9Y336). The experiment in a line: Hs-Siglec9 ALPHAscreen SOP 20170721. To be noted: 10 µM.
In assay [6] the test system is Trypanosoma cruzi. The experiment in a line: Trypanosoma cruzi phosphomannomutase and mannose-1-phosphate guanylyltransferase assay. It counts as functional. To be noted: 10 µM.
Assay [7] addresses T3, Arginase-2, mitochondrial (Homo sapiens) (UniProt P78540).
T3 sequence (whole entry): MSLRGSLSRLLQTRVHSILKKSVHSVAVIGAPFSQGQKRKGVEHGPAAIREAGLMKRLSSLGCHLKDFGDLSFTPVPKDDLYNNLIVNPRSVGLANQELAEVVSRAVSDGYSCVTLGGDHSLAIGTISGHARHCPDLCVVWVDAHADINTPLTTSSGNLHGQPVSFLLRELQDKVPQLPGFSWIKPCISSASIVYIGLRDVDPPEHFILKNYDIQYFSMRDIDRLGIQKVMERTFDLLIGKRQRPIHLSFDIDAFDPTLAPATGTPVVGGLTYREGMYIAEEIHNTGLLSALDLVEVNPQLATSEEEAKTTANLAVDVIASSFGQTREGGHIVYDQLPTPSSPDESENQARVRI
The experiment in a line: in vitro enzyme assay to detect the production of urea directly proportional to the activity of Arginase II. Note: in the data most compounds retested in dose-response had high values. To be noted: 33.3 µM. It counts as functional.

The target in assay [8] is T4, Proteasome subunit beta (Trypanosoma cruzi) (UniProt O96673).
T4 sequence (whole entry): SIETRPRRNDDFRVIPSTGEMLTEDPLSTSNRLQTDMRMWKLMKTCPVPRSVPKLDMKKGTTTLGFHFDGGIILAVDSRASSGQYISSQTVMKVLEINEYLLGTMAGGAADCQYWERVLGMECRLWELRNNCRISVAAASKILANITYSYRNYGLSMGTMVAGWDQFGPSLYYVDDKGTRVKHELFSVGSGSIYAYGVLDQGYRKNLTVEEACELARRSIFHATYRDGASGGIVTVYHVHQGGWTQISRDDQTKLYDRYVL
The experiment in a line: Trypanosoma cruzi proteasome chymotrypsin-like activity (TcProtChymo) assay. Note: in the data most compounds retested in dose-response had high values. The assay is classed as functional. To be noted: 9.37 µM.

For assay [9], the species on record is Homo sapiens. The experiment in a line: To identify inhibition of the IFN signalling (Jak-Stat) pathway via expression of an eGFP reporter gene under the control of an IFN-stimulated response element (ISRE) containing MxA promoter. The assay is classed as functional. To be noted: 30 µM.
Assay [10] concerns the target Shiga toxin 2 (Escherichia coli O157:H7) (UniProt P09385+P09386). The experiment in a line: E. coli 0.157:H7 Shiga Toxin SOP - stx2 screening assay. It counts as functional. To be noted: 30 µM.
Assay [11] deals with T5, Tyrosyl-tRNA synthetase, putative (Trypanosoma cruzi (strain CL Brener)) (UniProt Q4DSP6).
T5 sequence (whole entry): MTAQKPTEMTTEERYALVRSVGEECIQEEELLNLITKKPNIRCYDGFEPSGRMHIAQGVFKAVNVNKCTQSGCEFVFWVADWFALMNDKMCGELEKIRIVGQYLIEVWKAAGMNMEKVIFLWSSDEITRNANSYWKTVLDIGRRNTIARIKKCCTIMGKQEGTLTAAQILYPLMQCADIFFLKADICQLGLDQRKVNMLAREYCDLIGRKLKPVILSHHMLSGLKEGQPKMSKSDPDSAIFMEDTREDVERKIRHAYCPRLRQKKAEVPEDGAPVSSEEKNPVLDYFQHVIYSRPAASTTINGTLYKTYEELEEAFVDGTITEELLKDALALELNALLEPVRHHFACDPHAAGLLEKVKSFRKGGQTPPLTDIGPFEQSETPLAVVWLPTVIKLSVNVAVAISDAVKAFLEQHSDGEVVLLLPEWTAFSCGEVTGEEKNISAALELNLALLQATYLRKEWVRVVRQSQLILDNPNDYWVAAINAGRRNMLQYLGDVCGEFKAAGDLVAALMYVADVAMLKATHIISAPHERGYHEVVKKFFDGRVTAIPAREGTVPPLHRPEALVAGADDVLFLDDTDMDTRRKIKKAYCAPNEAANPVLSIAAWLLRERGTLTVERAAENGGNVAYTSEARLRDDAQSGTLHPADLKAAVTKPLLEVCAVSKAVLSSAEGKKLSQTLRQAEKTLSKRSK
The experiment in a line: Trypanosoma cruzi tyrosyl tRNA synthetase (TcYRS) _High Tyrosine SOP. Note: in the data most compounds retested in dose-response had high values. It counts as functional. To be noted: 30 µM.

The target of assay [12] is T5, Tyrosyl-tRNA synthetase, putative (Trypanosoma cruzi (strain CL Brener)). The experiment in a line: Trypanosoma cruzi tyrosyl tRNA synthetase (TcYRS) SOP. The assay is classed as functional. To be noted: 30 µM.
Assay [13] deals with Chromo domain-containing protein 1 (Saccharomyces cerevisiae (strain ATCC 204508 / S288c) (Baker's yeast)) (UniProt P32657). The experiment in a line: ScCHD-1 Enzyme Inhibition Assay. Note: in the data most compounds retested in dose-response had high values. The assay is classed as functional. To be noted: 30 µM.
Sequence of Chromo domain-containing protein 1 (Saccharomyces cerevisiae (strain ATCC 204508 / S288c) (Baker's yeast)) (P32657 whole entry, the tested form may be a part): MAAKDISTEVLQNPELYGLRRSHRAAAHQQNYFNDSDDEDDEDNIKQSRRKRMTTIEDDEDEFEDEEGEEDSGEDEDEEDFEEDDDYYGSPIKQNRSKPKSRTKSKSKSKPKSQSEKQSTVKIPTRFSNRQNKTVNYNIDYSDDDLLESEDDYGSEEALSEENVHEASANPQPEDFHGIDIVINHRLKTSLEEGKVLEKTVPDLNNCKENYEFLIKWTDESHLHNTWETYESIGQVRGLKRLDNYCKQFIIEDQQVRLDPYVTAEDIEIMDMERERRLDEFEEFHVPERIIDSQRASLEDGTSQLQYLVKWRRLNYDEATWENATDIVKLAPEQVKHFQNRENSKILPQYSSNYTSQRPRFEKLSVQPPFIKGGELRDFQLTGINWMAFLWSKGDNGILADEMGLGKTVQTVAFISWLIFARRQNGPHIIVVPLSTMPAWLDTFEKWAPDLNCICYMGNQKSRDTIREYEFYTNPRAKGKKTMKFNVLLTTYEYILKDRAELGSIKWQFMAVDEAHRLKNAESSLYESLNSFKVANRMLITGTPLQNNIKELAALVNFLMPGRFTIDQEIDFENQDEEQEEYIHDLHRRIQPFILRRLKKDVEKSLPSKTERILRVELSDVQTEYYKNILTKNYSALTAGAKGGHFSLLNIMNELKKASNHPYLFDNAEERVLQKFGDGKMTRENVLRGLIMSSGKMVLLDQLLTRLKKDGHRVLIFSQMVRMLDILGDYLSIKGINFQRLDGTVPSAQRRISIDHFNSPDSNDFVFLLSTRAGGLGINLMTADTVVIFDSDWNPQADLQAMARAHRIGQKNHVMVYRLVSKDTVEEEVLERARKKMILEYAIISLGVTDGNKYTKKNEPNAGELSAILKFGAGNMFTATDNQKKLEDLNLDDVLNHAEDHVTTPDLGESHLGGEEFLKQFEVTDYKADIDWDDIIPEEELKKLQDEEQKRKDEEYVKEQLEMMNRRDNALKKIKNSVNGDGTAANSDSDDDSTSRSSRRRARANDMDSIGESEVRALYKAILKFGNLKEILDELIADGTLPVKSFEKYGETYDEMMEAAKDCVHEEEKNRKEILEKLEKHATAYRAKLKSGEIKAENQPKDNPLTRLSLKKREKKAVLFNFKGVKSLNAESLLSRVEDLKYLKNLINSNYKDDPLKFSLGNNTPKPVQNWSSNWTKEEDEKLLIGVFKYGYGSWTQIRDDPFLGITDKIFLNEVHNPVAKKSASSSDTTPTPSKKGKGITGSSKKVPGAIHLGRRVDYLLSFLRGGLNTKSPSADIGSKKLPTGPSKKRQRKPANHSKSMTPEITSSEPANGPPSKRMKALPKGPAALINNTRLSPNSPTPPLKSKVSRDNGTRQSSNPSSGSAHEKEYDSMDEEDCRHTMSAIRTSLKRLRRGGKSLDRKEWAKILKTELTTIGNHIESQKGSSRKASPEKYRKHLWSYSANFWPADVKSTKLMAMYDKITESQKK

Sequence of Protein translocase subunit SecA (Escherichia coli (strain K12)) (P10408 whole entry): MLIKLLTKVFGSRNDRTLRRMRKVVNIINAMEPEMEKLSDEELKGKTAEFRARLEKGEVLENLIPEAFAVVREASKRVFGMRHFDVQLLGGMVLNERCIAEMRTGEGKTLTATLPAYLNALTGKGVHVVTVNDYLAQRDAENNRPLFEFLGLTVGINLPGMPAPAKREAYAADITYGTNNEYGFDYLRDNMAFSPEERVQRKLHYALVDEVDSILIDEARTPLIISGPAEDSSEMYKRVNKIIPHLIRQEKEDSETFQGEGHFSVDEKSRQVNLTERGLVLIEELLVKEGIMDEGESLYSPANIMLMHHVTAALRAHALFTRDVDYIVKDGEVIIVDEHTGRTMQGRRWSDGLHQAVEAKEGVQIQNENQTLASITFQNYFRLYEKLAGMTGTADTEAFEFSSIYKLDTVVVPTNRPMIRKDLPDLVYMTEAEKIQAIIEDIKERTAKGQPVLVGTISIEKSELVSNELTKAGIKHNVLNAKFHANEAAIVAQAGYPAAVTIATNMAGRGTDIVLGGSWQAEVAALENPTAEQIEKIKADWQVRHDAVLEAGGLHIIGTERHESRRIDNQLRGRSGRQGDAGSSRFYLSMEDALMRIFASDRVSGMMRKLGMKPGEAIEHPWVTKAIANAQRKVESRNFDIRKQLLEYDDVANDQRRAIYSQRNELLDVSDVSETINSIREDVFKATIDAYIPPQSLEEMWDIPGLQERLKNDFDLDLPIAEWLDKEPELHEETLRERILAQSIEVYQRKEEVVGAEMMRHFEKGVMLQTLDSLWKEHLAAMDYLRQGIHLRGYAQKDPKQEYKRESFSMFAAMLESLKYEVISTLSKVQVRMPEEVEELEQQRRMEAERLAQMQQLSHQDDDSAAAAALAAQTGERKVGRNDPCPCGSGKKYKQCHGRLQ
Sequence of Sialic acid-binding Ig-like lectin 9 (Homo sapiens) (Q9Y336 whole entry): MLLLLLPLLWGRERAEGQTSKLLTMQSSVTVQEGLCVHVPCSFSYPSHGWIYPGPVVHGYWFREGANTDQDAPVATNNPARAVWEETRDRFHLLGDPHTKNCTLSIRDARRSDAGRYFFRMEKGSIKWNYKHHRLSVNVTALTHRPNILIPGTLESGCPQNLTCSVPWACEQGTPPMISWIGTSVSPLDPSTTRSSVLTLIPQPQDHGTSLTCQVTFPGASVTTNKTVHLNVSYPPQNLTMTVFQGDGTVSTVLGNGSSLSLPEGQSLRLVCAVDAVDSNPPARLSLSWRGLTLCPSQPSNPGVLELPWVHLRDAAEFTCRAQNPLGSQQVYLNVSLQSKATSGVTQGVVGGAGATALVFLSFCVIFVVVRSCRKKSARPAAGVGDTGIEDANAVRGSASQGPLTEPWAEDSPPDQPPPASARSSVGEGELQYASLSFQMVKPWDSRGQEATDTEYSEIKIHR

In the case of `CC(Cn1cccn1)NCc1nc(-c2cccs2)no1` (stereo not given), the Percent Effect in assay [1] is -4.32%; in assay [2], 5.26%; in assay [3] it was -3.4%; in [4], -6.35%; in assay [5], 2.35%; in assay [6] it was 3.08%. The Percent Effect in assay [7] is -2.88%; in [8], 5.67%; in [9], -9.95%; in assay [10], 4.43%; in [11], 4.43%; in assay [12], 16.1%. In addition, the Percent Effect in assay [13] was -2.61%.
Consider `COc1cccc(CNC(C)Cn2cccn2)c1OC` (stereo not given), for which the Percent Effect is -0.666% in assay [1]; 2.6% in assay [2]; 6.86% in [3]; 1.22% in [4]; 3.25% in [5]; -0.749% in [6]. The Percent Effect turned out to be 1.42% in [7]; 2.37% in assay [8]; 7.27% in [9]; 0.638% in [10]; 1.94% in assay [11]; 0% in [12]. The Percent Effect in [13] is -2.46%.
Take `CCn1cc(CN2CCCN(C(=O)Cc3cccs3)CC2)cn1`: the Percent Effect in [1] was -4.84%; in assay [2] it was 22.8%; in assay [3], -2.8%; in assay [4] it was -10.6%; in assay [5], 3.48%; in assay [6], 6.52%. Further, the Percent Effect in assay [7] was -0.76%; in [8], 15.6%; in [9], -4.27%; in assay [10] it was -21.2%; in assay [11], 10.3%; in assay [12], 29.1%. Also, the Percent Effect in assay [13] was -8.38%.
On to `CC(C)(C)n1cc(C2=CCN(CCc3ccccc3)CC2)cn1`, for which the Percent Effect was 0.726% in [1]; 1.39% in [2]; -2.65% in [3]; -7.35% in assay [4]; -1.87% in assay [5]; 5.93% in [6]. Moreover, the Percent Effect was 24.3% in [7]; 14.7% in [8]; 11.7% in assay [9]; -75.6% in assay [10]; 6.32% in assay [11]; 12.8% in [12]. The Percent Effect in assay [13] was -5.1%.
As for `O=C(CN1CCN(C(=O)Cc2ccc3c(c2)OCCO3)CC1)NC1CC1`, the Percent Effect in assay [1] was -0.996%; in assay [2] it was 18.2%; in assay [3] it was 3.1%; in [4] it was 0.741%; in assay [5], 0.674%; in assay [6], 2.06%. Besides, the Percent Effect in assay [7] was -2.13%; in [8] it was 11.8%; in [9] it was -0.0292%; in [10], -19.4%; in assay [11], 6.8%; in assay [12] it was 12.2%. Also, in assay [13], the Percent Effect is -6.48%.
